Results published in PubChem BioAssay (NCI).
About 79,000 compounds went through this panel and 15% of them were active in at least one assay; those are over-represented in the sample as a whole. Values without a mark were called inactive. The source made the active and inactive calls. No stated cut-off is given here; in the data, active means growth inhibition above about 70%; inactive means the rest.

How the values were obtained:
[1] = NCI Yeast Anticancer Drug Screen. Data for the rad50 strain (AID 155);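 further: 0% = growth of vehicle-only cultures of the same strain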; conditions: S. cerevisiae rad50 strain growth inhibition; at 50.0 µM; hits give high values
How it was run: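 Relative growth inhibition (compound vs vehicle) was measured in yeast with a defined repair-gene alteration.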

[2] = NCI Yeast Anticancer Drug Screen. Data for the mec2-1 strain (AID 157); conditions: S. cerevisiae mec2-1 strain, at 50.0 µM, hits give high values
How it was run: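 Cells of the genetically defined mec2-1 yeast strain are incubated with test compound. Inhibition of growth is calculated against vehicle-treated controls.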

[3] = NCI Yeast Anticancer Drug Screen. Data for the sgs1 mgt1 strain (AID 161);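 further: 0% = growth of cultures given vehicle only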; conditions: S. cerevisiae sgs1 mgt1 strain, at 50.0 µM, hits give high values
How it was run: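 Mutant yeast exposed to compound; growth scored against vehicle-only wells.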

[4] = NCI Yeast Anticancer Drug Screen. Data for the cln2 rad14 strain (AID 165);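 further: 0% = growth equal to vehicle treated cultures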; conditions: S. cerevisiae cln2 rad14 strain, at 50.0 µM, hits give high values
How it was run: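 The screen exposed genetically defined yeast (cln2 rad14) to test compounds and scored growth inhibition relative to vehicle-treated controls.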

[5] = NCI Yeast Anticancer Drug Screen. Data for the bub3 strain (AID 167); conditions: S. cerevisiae bub3 mutant strain, at 50.0 µM, hits give high values
How it was run: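 Screening used yeast with an engineered genetic alteration affecting cell cycle control. Compound-exposed cultures were compared with vehicle cultures, and reduced growth was taken as inhibition.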

[6] = NCI Yeast Anticancer Drug Screen. Data for the mlh1 rad18 strain (AID 175); conditions: S. cerevisiae mlh1 rad18 strain growth inhibition; at 50.0 µM; hits give high values
How it was run: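 Compound-treated yeast growth, normalised to vehicle controls. Strain bears defined DNA repair mutations.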

| Compound | growth inhibition [1] | growth inhibition [2] | growth inhibition [3] | growth inhibition [4] | growth inhibition [5] | growth inhibition [6] |
| --- | --- | --- | --- | --- | --- | --- |
| COc1ccc(C2c3cc4c(cc3OC(Nc3ccccc3)C2C)OCO4)cc1 (centres undefined) | 9% | 9.95% | 30% | 43.8% | 27.1% | 33.6% |
| S=c1nc[nH][nH]1 | 21.5% | -3.7% | 15.6% | -8.65% | 1.4% | 21.6% |
| CC(C)(C)NC(=S)N/N=C/c1ccccn1 | 77.2% (active) | 85.2% (active) | 90.5% (active) | 88.3% (active) | 89.7% (active) | 89.7% (active) |
| CC1=C(C(=O)NCc2ccccc2)C(c2ccccc2C)C(C(=O)NCc2ccccc2)=C(C)N1 | 52.1% | 26% | 31.6% | -10.9% | 36% | 25.4% |
| COc1ccc(C(O)C(CN(C)C)CN(C)C)cc1 (centres undefined) | -0.75% | -19.6% | 6.65% | 8.15% | 8.7% | 10.8% |
| O=C(Nc1ccc(Br)cc1)c1cc(Cl)cc(Cl)c1Br | -23.4% | 17.9% | -16.8% | -11.6% | 2.85% | 27.7% |
| COc1ccccc1-c1cc(=O)c2c(C)cc(C)nc2[nH]1 | -15.8% | -16.1% | -0.6% | -20.3% | 6.25% | 1.65% |
| Oc1ccccc1CN1CCOCC1 | 22.4% | 9.3% | 26.9% | 13.8% | -7.2% | 28.5% |
| COCCCN1C(=O)C2c3[nH]c4ccccc4c3C3CCC(C(C)(C)C)CC3C2C1=O (centres undefined) | 34.9% | 8.55% | 21.9% | 45.4% | 35.1% | 49.5% |
| CCCCCCCCCCCCCCCCOc1ccc(Sc2ccc([N+](=O)[O-])cc2)cc1 | 44.5% | 4.2% | 35.6% | -3.9% | 13.6% | 31.6% |
| CCCCS/C=C1\CC2OC(=O)C3(C)CCCC(C)(C1=O)C23 (centres undefined) | -1.85% | 15.2% | 8.15% | -3% | 11.5% | 26.6% |
| CCCCSCCC(=O)O | 18.4% | -3.05% | -22.2% | 3.95% | 5.95% | 5.85% |
| Cc1ccc2[nH]c(=S)[nH]c(=S)c2c1 | 19.9% | 5% | 13.2% | -19.8% | -33.2% | 36% |
| COn1nnc2ccccc21 | -21% | -13.8% | -19.9% | 5.15% | 7.9% | -18.1% |
| C=CCOC1OC(CS(=O)(=O)O)C(OC(C)=O)C(OC(C)=O)C1OC(C)=O (centres undefined) | 17.9% | 4.2% | -1.1% | 21.6% | -2.75% | 15.9% |
| COc1ccc(-c2c3c(n(C4OC(COC(C)=O)C(OC(C)=O)C(OC(C)=O)C4OC(C)=O)c(=S)c2C#N)CCC3)cc1 (centres undefined) | 28.8% | 35% | 43.3% | 32% | 46.8% | 20.9% |
| CCCCCCc1cn([C@H]2C[C@H](O)[C@@H](CO)O2)c(=O)[nH]c1=O | -5.6% | -5.4% | 7.2% | -12.8% | 3% | 9.15% |
| Cc1cc2c(=O)c3ccc(Cl)cc3[nH]c2c(C(N)=O)c1C | 22.2% | 7.4% | 14.5% | 26.3% | 6.6% | 13.3% |
| C(=N/N=C(/C(=N/N=C/c1ccccc1)c1ccccc1)c1ccccc1)\c1ccccc1 | 26.6% | 5% | 33.3% | 8.4% | 11.9% | 5.45% |
| O=C1c2cc(Br)ccc2-c2ccc(Br)c3cccc1c23 | -10.6% | -20.8% | -6.1% | 10.3% | -1.05% | -20.3% |

| Compound | growth inhibition [1] | growth inhibition [2] | growth inhibition [3] | growth inhibition [4] | growth inhibition [5] | growth inhibition [6] |
| --- | --- | --- | --- | --- | --- | --- |
| CNC(=O)c1ccccc1C(=N)c1ccccc1 | -12.6% | -5.4% | -11.2% | -8.05% | -9.65% | -8.35% |
| COC(=O)CC(c1ccccc1)N1CCOCC1 (centres undefined) | -12.3% | 19.4% | -10.2% | -20.4% | 7.35% | 12.8% |
| O=C1CC2(CCc3ccccc32)C(=O)N1CN1CCN(c2ccccn2)CC1 (centres undefined) | 0.55% | 3.5% | -10% | -9.15% | -1.9% | 18.1% |
| COC(=O)C1(CC(=O)c2ccc(F)cc2)NC(=S)NC(=O)C1C#N (centres undefined) | 14.6% | 2% | -8.3% | -13.1% | -34% | -1.7% |
| CC(C)C(N)C(=O)NO (centres undefined) | -17.1% | 17.9% | -13.4% | 5.05% | -1.7% | -7.3% |
| O=C(NO)C(=O)NO | -0.65% | -2.95% | -1.9% | -19.4% | -20% | -16.8% |
| NC(=S)c1ccc(N=Cc2ccccn2)cc1 | -0.25% | -0.35% | -1.7% | -12.3% | 3.1% | -8% |
| CCOC(=O)/C(=N/O)c1ccccn1 | 0.4% | -8.65% | -4.35% | 16.2% | -5.35% | -3.8% |
| CC1(C)COC(=O)OC1 | 17.8% | 11.5% | 16.4% | 12.8% | 14.8% | 16.9% |
| Cc1ccc(S(=O)(=O)NC2(C=O)CCCC3CCCCC32)cc1 (centres undefined) | 33% | 6% | -5.45% | -9.15% | 0% | 20.6% |
| C=CC(=O)NC(=O)/C=C/c1cccnc1 | 17.4% | -8.05% | 1% | -3.25% | 10.7% | 5.5% |
| CC1CN(Cc2ccccc2)CCC1N1CCCC1 (centres undefined) | 24.8% | 11.8% | 27.6% | 29.4% | 23.2% | 21.4% |
| O=C(O)c1nn(-c2ccc(Cl)cc2)c2c1C(=O)c1ccccc1C2=O | 20.9% | 14.7% | -1.75% | 14.1% | 12% | 4.65% |
| Nc1ncnc(N)c1NC(=O)c1cccc(C(=O)c2ccccc2)c1 | 2.85% | 16.1% | -10.7% | -3.5% | 0.85% | 0.85% |
| COc1cc(=O)n2c3ccccc3n(C)c2c1C#N | -9.75% | -16.9% | -0.95% | -0.25% | -4.35% | 41.8% |
| O=C(O)CCN1CCSC1=O | 7.15% | 12.6% | -4.3% | 3.75% | 2.35% | 1.8% |
| CC(/C=N/Nc1ccccc1)=N\N=c1/scc(-c2ccc(Cl)cc2)n1-c1ccc(Cl)cc1 | 22.4% | 4.65% | 13.9% | -0.2% | 11.1% | 27.9% |
| COC(=O)C1[C@@H](C(=O)OC)C12C=Cc1ccccc1C=C2 (some centres undefined) | -33.2% | -47% | -50.2% | 1.05% | -28.6% | -25.4% |
| C=CCOC(=O)C(F)(F)F | 0.15% | -4.25% | -0.7% | 4.35% | 6.85% | -1.4% |
